Source: PubChem (National Center for Advancing Translational Sciences (NCATS))
Rows were chosen to be rich in hits. Some 10% of all compounds tested hit in one or more screens of this group.
ALOX12 inhib: blocks human 12-lipoxygenase activity. Potency, µM (highest dose often 57.1 µM), for the others: top-dose activity change, negative = inhibition, actives largely listed as inhibitors. 150,000 tested, 0.12% active. P18054. AID 1452. purified 12-hLO, xylenol orange hydroperoxide absorbance; also: potency is read from the fitted curve at half-maximal effect; nearly all actives have a fitted effect of over 55% in size
Target sequence (P18054 whole entry, looked up): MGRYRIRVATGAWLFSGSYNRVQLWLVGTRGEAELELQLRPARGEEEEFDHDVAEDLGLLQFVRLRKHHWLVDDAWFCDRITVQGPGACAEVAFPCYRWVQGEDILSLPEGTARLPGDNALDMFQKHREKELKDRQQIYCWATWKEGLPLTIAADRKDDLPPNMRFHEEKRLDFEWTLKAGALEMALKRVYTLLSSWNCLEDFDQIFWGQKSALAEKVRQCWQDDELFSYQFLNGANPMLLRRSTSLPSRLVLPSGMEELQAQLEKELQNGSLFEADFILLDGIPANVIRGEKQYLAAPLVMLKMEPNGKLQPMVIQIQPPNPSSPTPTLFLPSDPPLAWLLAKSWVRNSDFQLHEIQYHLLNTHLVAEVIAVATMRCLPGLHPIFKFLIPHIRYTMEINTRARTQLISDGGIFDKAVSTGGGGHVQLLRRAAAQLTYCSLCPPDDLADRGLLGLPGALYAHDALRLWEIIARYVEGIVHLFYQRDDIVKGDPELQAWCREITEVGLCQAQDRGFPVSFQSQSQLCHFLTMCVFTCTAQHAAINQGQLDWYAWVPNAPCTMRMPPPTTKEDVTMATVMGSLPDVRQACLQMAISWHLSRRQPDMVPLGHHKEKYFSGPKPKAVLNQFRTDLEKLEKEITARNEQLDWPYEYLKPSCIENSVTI
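150 nM 12hLO, 25 mM Hepes pH 7.0 + 0.01% Triton X-100; cpd preinc 15 min RT; 40 uM arachidonic acid, 30 min RT; Fe-XO 30 min; A573/A405 ratio as read-out.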
PNC assembly inh: inhibitors of perinucleolar compartment assembly; 140,000 tested, 3.1% active; activity change (PNC), negative = inhibition, % at 10 µM; PC3M PTB-GFP, PNC prevalence imaging, 16 h; active compounds read low; AID 2417;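 active = readout at or below -70, meaning at least 70% loss of cells showing the perinucleolar compartment, a nuclear body marking cancer cells; inconclusive = readout between -30 and a set limit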;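 also: plate controls were DMSO wells for no effect and camptothecin positive control wells for full effect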
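Read-out is percentage of cells bearing a perinucleolar compartment, from automated 20x imaging of fixed, Hoechst-stained PC3M PTB-GFP cells. Cells were seeded 4 h, then exposed 16 h to compound (23 nl of library stock) in duplicate plates.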
ALDH1A1 inh: ALDH1A1 (human) enzyme inhibition; Potency, µM (titrated, usually from 75.3 µM), without a hit: top-dose activity, negative = inhibition, usual class: inhibitors; 220,000 tested, 7.3% active; P00352; Purified ALDH1A1, NADH fluorescence, propionaldehyde substrate; active = well fitted inhibition curve with a large enough effect, not every such curve was filed as active; inconclusive = small, poorly fitted or top-dose-only effect, or another doubt; inactive = no such curve, though single readings can be large or run the other way;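 also: potency is read from the fitted curve at half-maximal effect; plate controls were no enzyme wells and a reference inhibitor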
GLA inh pH 4.5: alpha-galactosidase A (human) inhibition, pH 4.5. P06280. purified enzyme, 4-MU-alpha-Gal fluorescence, pH 4.5. activity change, negative = inhibition, % at 105 µM. 230,000 tested, under 10 active. AID 1467;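 also: 0% = full activity with enzyme and -100% = basal without enzyme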
aGal spleen mod: alpha-galactosidase A (human) modulation. P06280. Potency, µM (highest dose often 80 µM), inactives show at the highest dose activity change, negative = inhibition, actives largely listed as inhibitors. AID 2107. 240,000 tested, 0.008% active. human spleen homogenate, 4MU-alpha-Gal fluorescence, 40 min;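 also: potency is read from the fitted curve at half-maximal effect; 0% = enzyme with vehicle and -100% = no enzyme basal signal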
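Human spleen homogenate (1 ug) was the enzyme source, with 4-methylumbelliferyl-alpha-D-galactopyranoside (1 mM final) in pH 5.0 citrate buffer with 0.01% Tween-20. Compounds were titrated; after 40 min at 37C, NaOH/glycine stop, 4-MU fluorescence read; AC50 from Hill fits.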
HPGD inh: HPGD (human) dehydrogenase inhibition; AID 894; purified HPGD, NADH fluorescence kinetic, PGE2 substrate; 150,000 tested, 4.3% active; Potency, µM, for the others: at the highest dose activity change, negative = inhibition, usual class: inhibitors; active = well fitted inhibition curve with a large enough effect, not every such curve was filed as active; inconclusive = small, poorly fitted or top-dose-only effect, or another doubt; inactive = no such curve, though single readings can be large or run the other way; also: potency is read from the fitted curve at half-maximal effect
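NADH formation kinetics: reaction with 30 uM PGE2 and 1 mM NAD+ (final), 20 nM enzyme, Tris-HCl pH 8 with Tween 20, after 15 min compound preincubation at room temperature. Fluorescence change, last versus first of five reads.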
The depositor's hits bear a star; ? = inconclusive; . = no result shown. Unless noted, calls follow the shape of the dose curve; as a rule, active = well fitted curve in the direction sought with a large enough effect; inconclusive = small, poorly fitted or top-dose-only effect, or another doubt; inactive = no such curve, though single readings can be large; an effect the other way counts as inactive or inconclusive. Unless noted, % is scaled to controls: 0 for no effect and ±100 for the full control effect.

SMILES | ALOX12 inhib | PNC assembly inh | ALDH1A1 inh | GLA inh pH 4.5 | aGal spleen mod | HPGD inh
Cc1ccccc1CSCC(=O)c1c(N)n(CC(C)C)c(=O)n(C)c1=O | 12% | 40 | 28µM* | 9 | 15% | -9%
Nc1cc(N)nc(SCC(=O)N2CCN(C(=O)c3ccco3)CC2)n1 | 1% | 5 | ? | -4 | 0% | -3%
C[n+]1c2n(c3ccccc31)N=C(c1ccc(Br)cc1)CS2 | -1% | 43 | 18µM* | -12 | 1% | -6%
COC(=O)CSc1nc(-c2ccccc2)c2c(c1C#N)CCCC2 | 7% | ? | ? | -14 | -6% | ?
COc1ccc(CNC(=O)COC(=O)CC2CCCC2)cc1 | -4% | -22 | 7.9µM* | -2 | 0% | -12%
CN(C)S(=O)(=O)c1ccc(Cl)c(NC(=O)CSc2nc3c(cc2C#N)C(=O)CC(C)(C)C3)c1 | 1% | -109* | ? | -8 | 1% | -16%
OCCNc1nc(N2CCCC2)nc(N2CCCC2)n1 | -2% | 1 | 3% | 3 | 13% | -9%
N#Cc1ccc(CN2CC3(CCN(C(=O)c4csnn4)CC3)C2)cc1 | 0% | . | 11% | . | 2% | -7%
O=C1C2C3C=CC(C3)C2C(=O)N1/N=C/c1cn(Cc2ccc(F)cc2)c2ccccc12 (configuration not stated) | -1% | 13 | 25µM* | 0 | 4% | -9%
Cc1ccc(Nc2nc(N)c([N+](=O)[O-])c(NCc3ccco3)n2)cc1C | -6% | 61 | 1% | -12 | 3% | -12%
COC(=O)COc1ccc(S(=O)(=O)Nc2ccc(C(N)=O)cc2)cc1Cl | -2% | -92* | -3% | -2 | -2% | -3%
CCC(O)(CCN1CCCCC1)c1ccccc1 (configuration not stated) | -7% | 6 | 9% | 2 | -9% | -5%
O=C(NCCc1ccccc1F)C1CCCN1S(=O)(=O)c1ccc2ccccc2c1 (configuration not stated) | -8% | -10 | 2% | -12 | 6% | 16µM*
CC(C)CCOc1ccc(C(=O)O)cc1 | 5% | ? | 7% | 4 | 11% | -6%
COc1ccc(-n2c(N)c(C(=O)NCc3cccnc3)sc2=S)cc1 | -1% | 23 | 1% | 2 | 8% | -6%
c1ccc(-c2noc(CSc3nnnn3C3CCCCC3)n2)cc1 | 0% | -12 | 3.2µM* | -5 | 5% | -23%
CSCC[C@H](NC(=O)[C@H](CC(C)C)NC(=O)[C@H](CO)NC(=O)[C@H](CCC(=O)O)NC(=O)[C@H](CC(C)C)NC(=O)[C@H](Cc1ccc(O)cc1)NC(=O)[C@H](CCCCN)NC(=O)[C@H](CCCCN)NC(=O)[C@H](C)NC(=O)[C@H](CO)NC(=O)[C@H](CC(C)C)NC(=O)[C@H](CCC(N)=O)NC(=O)CNC(=O)[C@H](CC(C)C)NC(=O)[C@H](CC(C)C)NC(=O)[C@H](CCCCN)NC(=O)[C@H](CO)NC(=O)[C@H](Cc1ccccc1)NC(=O)[C@H](CC(=O)O)NC(=O)[C@H](CO)NC(=O)[C@@H](NC(=O)[C@H](Cc1ccccc1)NC(=O)[C@@H](NC(=O)CNC(=O)[C@H](CC(=O)O)NC(=O)[C@H](C)NC(=O)[C@@H](N)Cc1cnc[nH]1)C(C)C)[C@@H](C)O)C(N)=O | . | . | . | . | 5% | .
COc1ccc(-c2nn(CCC(=O)O)cc2/C=C2\SC(N)=NC2=O)cc1OC | -1% | -25 | 1% | -3 | 0% | 3.2µM*
C=CCSSSCC=C | 1% | . | 13µM* | 25 | -6% | 28µM*
N#C/C(=C\c1cc(Cl)ccc1O)C(=O)NC1CCCCC1 | -4% | 6 | -12% | 3 | 0% | -10%
O=C(CCc1ccccc1)N1CCN(c2ccc(Cl)cc2)CC1 | -15% | 3 | 4% | 6 | -4% | -8%
Cn1c2c(c(=O)n(C)c1=O)C1c3cc(Cl)ccc3OCC1CO2 (configuration not stated) | -6% | 9 | 0% | -1 | 6% | -4%
COC(=O)c1cc(=O)n(Cc2ccccc2)c(=NCc2ccccc2)s1 | . | . | 11% | 4 | 0% | .
CCOc1ccc(C(C)NC(=O)C2CCCC2)cc1 (configuration not stated) | . | . | -1% | -19 | 5% | .
COC(=O)c1ccc(CC(=O)c2c(C)cc(O)cc2O)o1 | ? | -19 | 28µM* | -2 | -7% | .
SMILES | ALOX12 inhib | PNC assembly inh | ALDH1A1 inh | GLA inh pH 4.5 | aGal spleen mod | HPGD inh
O=C(Nc1cccnc1)c1ccc(CSc2ccccc2)cc1 | . | . | 4% | -6 | 2% | .
O=C1c2ccccc2C(=O)N1CCCCSc1nnnn1-c1ccccc1 | -14% | 18 | 0.18µM* | -2 | 1% | 7.9µM*
CCCS(=O)(=O)c1nc(S(=O)(=O)c2ccc(C)cc2)c(NCCN2CCOCC2)s1 | -6% | -107* | 14µM* | 1 | 0% | -5%
C=C1C=CS(=O)(=O)N(C(C)C(=O)OC)C1 (configuration not stated) | . | . | . | . | -6% | .
CCCN(CCC)CCNc1c(N2CCN(C(=O)OCC)CC2)c(=O)c1=O | 0% | -18 | 11% | 15 | 11% | -4%
NC(=O)/C=C\C(=O)Nc1cccc(C(F)(F)F)c1 | -5% | 16 | 2.8µM* | 1 | 16% | -26%
CCN(CC)c1ccc(/C=C(\C#N)C(=O)c2ccc(Br)cc2)cc1 | -1% | -20 | 11µM* | -9 | -2% | -12%
O=C(NCc1cccs1)c1ccc(N2CCCC2=O)cc1 | 3% | -20 | 2% | 0 | 4% | 20µM*
COc1ccc(/C=N/NC(=O)c2ccc(NC(=O)c3cccc([N+](=O)[O-])c3)cc2)c(OC)c1 | . | . | ? | -11 | 2% | .
O=C(NCc1ccc(F)cc1)c1cc2c(s1)CCCC2 | -4% | ? | ? | 4 | -2% | -26%
O=C(Nc1ccc(O)c2c(=O)cc(-c3ccccc3Cl)oc12)c1cccs1 | . | . | . | 0 | 5% | .
COc1cc(C=O)ccc1OCCSc1ccc(Cl)cc1 | 4% | 68 | ? | 9 | 3% | 11µM*
CS(=O)(=O)N1CCN(c2ccc([N+](=O)[O-])cc2C(F)(F)F)CC1 | . | . | . | -4 | 1% | .
COc1cccc(CN(C)C(=O)c2ccc3nccnc3c2)c1 | 3% | 23 | 2% | -4 | 2% | 28µM*
FC(F)(F)c1ccccc1NC(=S)N/N=C1\CC2CC=CC12 (configuration not stated) | . | . | 7.9µM* | -5 | -12% | .
Cc1cc(=O)oc2cc(OCC(=O)OCc3nnc(-c4ccccc4)o3)ccc12 | 10% | -86* | ? | 10 | 8% | ?
O=[N+]([O-])c1cc(S(=O)(=O)Nc2cccc(C(F)(F)F)c2)ccc1-n1nnc2ccccc21 | -11% | 3 | ? | -19 | -5% | 32µM*
Cc1ccc(-c2csc(=S)n2CC(=O)OCC(=O)NC(C)C(C)C)cc1 (configuration not stated) | 4% | -5 | 1.6µM* | -14 | 4% | -15%
Cc1cc(NC(=O)CSc2nc(-c3ccco3)cc(C(F)(F)F)n2)no1 | 13% | -116* | 2% | -9 | -4% | -25%
COCCNC(=S)N/N=C1\CC(C)CC(C)(C)C1 (configuration not stated) | . | . | 8.9µM* | -3 | 4% | .
Cc1cc2cc(C(c3nnnn3Cc3ccccc3)N3CCc4ccccc43)c(=O)[nH]c2cc1C (configuration not stated) | -12% | 8 | ? | -6 | -1% | -16%
Cc1cc(C)n(-c2nc(Nc3ccccc3)nc(-n3nc(C)cc3C)n2)n1 | 0% | ? | 9% | 3 | -10% | -8%
